Experiment [1] is described as follows: antimalarial activity against Dd2 strain (AID 2302;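 active means growth inhibition above 50% at the single 2 µM test dose, taken to imply half-maximal potency below 2 µM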;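 further: 0% = DMSO untreated growth and 100% = chloroquine plus artemisinin killed control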). As to conditions: P. falciparum Dd2 in RBCs, LDH growth readout, 72 h; at 2 µM; hits give high values.
Experiment [2] is described as follows: HepG2 cytotoxicity, primary screen, cytotoxicity control for P. falciparum antimalarial project, cell-based, ATP luminescence (AID 2303;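 active means inhibition above 50%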;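 further: 0% = DMSO wells and 100% = digitonin-killed cells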). Particulars: HepG2 viability, 24-48 h, at 10 µM, hits give high values.
The target in experiment [3] is L-lactate dehydrogenase (Plasmodium falciparum (isolate CDC / Honduras)) (UniProt Q27743). Kind of experiment: PfLDH activity inhibition – cell lysate, 3D7 strain, counter-screen for P. falciparum growth inhibition project (AID 2304).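 Further: 0% = vehicle and 100% = reference inhibitor.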 Particulars: P. falciparum 3D7 crude extract, LDH APAD/NBT absorbance; at 2 µM; hits give high values. (Counterscreens check selectivity or assay interference.)

Experiment [4] can be described thus: inhibition of 3D7 malaria parasite growth – strain 3D7 (AID 2306).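 Further: 0% = DMSO wells and 100% = chloroquine plus artemisinin control wells.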 Particulars: P. falciparum 3D7 erythrocytic growth, LDH absorbance, 72 h; at 2 µM; hits give high values.
Experiment [5] concerns the target Calcium-dependent protein kinase 1 (Plasmodium falciparum (isolate 3D7)) (UniProt P62344). Kind of experiment: PfCDPK1 kinase inhibitors, biochemical, TCAMS library (AID 1159585; cut-off not given, nearly all actives have IC50 up to about 0.98 µM;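 further: inhibitors leave more ATP so luminescence rises with inhibition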). As to conditions: recombinant PfCDPK1, Kinase-Glo ATP depletion luminescence. (Kinase-Glo measures the ATP left after a reaction by luminescence.)
For experiment [6], the target named is Plasmodium falciparum protein kinase 6 (PK6, PF3D7_1337100) (UniProt Q8IDW1). Kind of experiment: PfPK6 kinase inhibitors, biochemical, TCAMS library (AID 1159586). As to conditions: recombinant PfPK6, Kinase-Glo ATP depletion luminescence.
The target of experiment [7] is Protein kinase 7 (PK7), Plasmodium falciparum 3D7 (PF3D7_0213400) (UniProt Q7YTF7). In words: inhibition of Plasmodium PK7 catalytic activity – biochemical, TCAMS antimalarial set, Kinase-Glo luminescence (AID 1159587). Particulars: recombinant PfPK7, Kinase-Glo ATP depletion luminescence.
The target in experiment [8] is Calcium-dependent protein kinase 4 (Plasmodium falciparum (isolate 3D7)) (UniProt Q8IBS5). In words: PfCDPK4 kinase inhibitors, biochemical, TCAMS library (AID 1159588; cut-off not given, nearly all actives have IC50 up to about 0.91 µM). As to conditions: recombinant PfCDPK4, Kinase-Glo ATP depletion luminescence.

Unmarked numbers belong to inactive results. For part of these data: Entries with a potency or affinity are not part of this list. Activity calls are given as the source filed them. Unless noted, how the calls were made is not given here.

Chain of Plasmodium falciparum protein kinase 6 (PK6, PF3D7_1337100) (Q8IDW1 1-305): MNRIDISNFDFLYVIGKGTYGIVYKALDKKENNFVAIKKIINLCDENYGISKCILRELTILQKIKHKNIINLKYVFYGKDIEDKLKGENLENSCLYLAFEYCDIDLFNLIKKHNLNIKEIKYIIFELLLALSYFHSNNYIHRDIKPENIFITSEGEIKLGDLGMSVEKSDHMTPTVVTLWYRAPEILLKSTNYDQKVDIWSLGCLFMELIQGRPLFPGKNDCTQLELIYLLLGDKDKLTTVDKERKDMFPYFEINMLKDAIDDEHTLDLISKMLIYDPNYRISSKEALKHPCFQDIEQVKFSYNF
Chain of Calcium-dependent protein kinase 1 (Plasmodium falciparum (isolate 3D7)) (P62344 whole entry, looked up): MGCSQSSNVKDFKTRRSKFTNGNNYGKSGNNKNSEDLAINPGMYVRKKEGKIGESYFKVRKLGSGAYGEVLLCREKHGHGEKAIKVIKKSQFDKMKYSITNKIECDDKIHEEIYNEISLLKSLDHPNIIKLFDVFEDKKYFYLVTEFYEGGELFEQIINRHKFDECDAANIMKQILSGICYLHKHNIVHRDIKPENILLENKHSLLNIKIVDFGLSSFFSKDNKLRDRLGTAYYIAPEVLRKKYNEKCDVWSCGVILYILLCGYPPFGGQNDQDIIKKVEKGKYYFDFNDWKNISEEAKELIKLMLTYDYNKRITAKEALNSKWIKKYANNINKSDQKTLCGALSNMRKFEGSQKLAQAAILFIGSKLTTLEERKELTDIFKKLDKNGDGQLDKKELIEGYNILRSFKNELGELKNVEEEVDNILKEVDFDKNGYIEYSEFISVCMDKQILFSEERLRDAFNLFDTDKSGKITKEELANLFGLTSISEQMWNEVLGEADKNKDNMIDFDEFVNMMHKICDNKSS
Chain of Protein kinase 7 (PK7), Plasmodium falciparum 3D7 (PF3D7_0213400) (Q7YTF7 1-343): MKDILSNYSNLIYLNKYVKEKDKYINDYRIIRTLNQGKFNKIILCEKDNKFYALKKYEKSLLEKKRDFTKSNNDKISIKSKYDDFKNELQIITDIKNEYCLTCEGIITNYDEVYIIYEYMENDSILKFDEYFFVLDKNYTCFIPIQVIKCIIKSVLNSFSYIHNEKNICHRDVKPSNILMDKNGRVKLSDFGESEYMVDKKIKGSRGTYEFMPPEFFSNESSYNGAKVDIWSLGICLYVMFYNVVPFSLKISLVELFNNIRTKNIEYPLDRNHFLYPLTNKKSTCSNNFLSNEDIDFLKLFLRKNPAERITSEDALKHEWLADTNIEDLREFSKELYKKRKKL
Chain of L-lactate dehydrogenase (Plasmodium falciparum (isolate CDC / Honduras)) (Q27743 whole entry, looked up): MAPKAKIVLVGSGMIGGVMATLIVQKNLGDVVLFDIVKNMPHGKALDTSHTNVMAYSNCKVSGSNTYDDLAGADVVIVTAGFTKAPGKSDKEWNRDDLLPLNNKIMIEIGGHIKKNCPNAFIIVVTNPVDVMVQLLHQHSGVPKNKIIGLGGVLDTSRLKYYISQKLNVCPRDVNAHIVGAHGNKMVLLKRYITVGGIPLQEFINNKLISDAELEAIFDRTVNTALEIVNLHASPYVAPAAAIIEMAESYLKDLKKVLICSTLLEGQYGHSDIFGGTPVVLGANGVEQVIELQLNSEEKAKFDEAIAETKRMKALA
Chain of Calcium-dependent protein kinase 4 (Plasmodium falciparum (isolate 3D7)) (Q8IBS5 whole entry, looked up): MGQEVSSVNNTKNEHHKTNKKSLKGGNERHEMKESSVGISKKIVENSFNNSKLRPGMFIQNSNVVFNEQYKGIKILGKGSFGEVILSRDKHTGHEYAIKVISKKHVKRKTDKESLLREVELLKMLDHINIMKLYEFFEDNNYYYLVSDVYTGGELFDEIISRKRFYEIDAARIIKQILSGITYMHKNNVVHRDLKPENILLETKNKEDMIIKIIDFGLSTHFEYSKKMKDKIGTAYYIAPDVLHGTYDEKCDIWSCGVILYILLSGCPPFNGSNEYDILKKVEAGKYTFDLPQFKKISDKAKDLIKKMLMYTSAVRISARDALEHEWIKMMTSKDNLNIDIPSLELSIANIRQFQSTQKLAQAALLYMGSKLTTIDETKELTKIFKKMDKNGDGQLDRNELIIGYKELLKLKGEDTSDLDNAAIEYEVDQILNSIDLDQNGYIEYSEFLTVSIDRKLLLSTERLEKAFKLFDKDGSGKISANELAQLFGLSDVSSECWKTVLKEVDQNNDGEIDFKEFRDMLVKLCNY

For `Cc1ccc(NC(=O)NC2CCN(CCCCCNC(=O)[C@@H]3C[C@H]3c3ccc(Cl)c(Cl)c3)CC2)cc1`, the growth inhibition in experiment [1] was 19%; in experiment [4], 101% (active). Also, the inhibition in experiment [2] was 35%; in experiment [3] it was 1%. Moreover, the result in experiment [5], in experiment [6], in experiment [7] and in experiment [8] was inactive.

As for `O=C(N[C@@H](Cc1ccccc1)C(=O)NC1CCCCC1)c1ccc(O)c(-c2ccc(Cl)c(Cl)c2)c1`, the results for the growth inhibition in experiment [1] and in experiment [4] were 99% (active) and 98% (active), respectively. The inhibition in experiment [2] is -5%; in experiment [3], 1%. The outcome in experiment [5], in experiment [6], in experiment [7] and in experiment [8] was inactive.

`CC(C)(C)c1ccc(CNCCOc2ccc(Nc3nnc(-c4ccc(-c5ncc[nH]5)cc4)o3)c3ccccc23)cc1`: the growth inhibition was 88% (active) in experiment [1] and 100% (active) in experiment [4]. Besides, the inhibition in experiment [2] is 43%; in experiment [3], 0%. The result in experiment [5], in experiment [6], in experiment [7] and in experiment [8] was inactive.

As for `COc1ccc(CCn2c(=N)c(C(=O)NCc3ccc(C)cc3)cc3c(=O)n4ccccc4nc32)cc1`, the growth inhibition is 16% in experiment [1] and 97% (active) in experiment [4]. Further, the inhibition in experiment [2] is 13%; in experiment [3], -3%. The result in experiment [5], in experiment [6], in experiment [7] and in experiment [8] was inactive.

`COc1ccc2nccc([C@@H](O)CN3CCC(NCc4cc5c(cc4F)SCC(=O)N5)CC3)c2n1`: the growth inhibition in experiment [1] is 27%; in experiment [4], 96% (active). In addition, the inhibition is 14% in experiment [2] and 3% in experiment [3]. Moreover, the outcome in experiment [5], in experiment [6], in experiment [7] and in experiment [8] was inactive.

As to `CC=CC(=O)N1CCN(c2nccc(-c3ccc(C(C)(C)C)cc3)n2)CC1`, the growth inhibition in experiment [1] was 70% (active); in experiment [4] it was 95% (active). Also, the inhibition in experiment [2] is 20%; in experiment [3] it was 0%. Also, the result in experiment [5], in experiment [6], in experiment [7] and in experiment [8] was inactive.

Regarding `CC1CN(c2ccc(NC(=O)c3cccs3)cc2)CCN1Cc1cccc(F)c1` (centres undefined), the growth inhibition in experiment [1] and in experiment [4] was 96% (active) in each case. Moreover, the inhibition was 5% in experiment [2] and 0% in experiment [3]. The result in experiment [5], in experiment [6], in experiment [7] and in experiment [8] was inactive.

In the case of `COc1cccc(NC(=O)c2cc(C(=O)Nc3cccc(OC)c3)cc([N+](=O)[O-])c2)c1`, the results for the growth inhibition in experiment [1] and in experiment [4] were 61% (active) and 99% (active), respectively. In addition, the inhibition is 1% in experiment [2] and -3% in experiment [3]. In addition, the result in experiment [5], in experiment [6], in experiment [7] and in experiment [8] was inactive.

Take `COc1ccc(-n2ccnc2SCC(=O)Nc2cc(C(F)(F)F)ccc2Cl)c(OC)c1`: the growth inhibition in experiment [1] was 76% (active); in experiment [4] it was 98% (active). Besides, the inhibition in experiment [2] is 0%; in experiment [3], -8%. Also, the outcome in experiment [5], in experiment [6], in experiment [7] and in experiment [8] was inactive.

In the case of `CN1CCC(NCc2ccc(-c3cccc(-c4nc5ccccc5[nH]4)c3)cc2)CC1`, the growth inhibition was 96% (active) in experiment [1] and 100% (active) in experiment [4]. For the same molecule, the figures for the inhibition in experiment [2] and in experiment [3] were 50% (active) and -5%, respectively. Moreover, the outcome in experiment [5], in experiment [6], in experiment [7] and in experiment [8] was inactive.

For the molecule `COc1ccc2nccc(N3CCN(CCNCc4ccc5c(n4)NC(=O)CO5)CC3)c2n1`, the growth inhibition was 12% in experiment [1] and 98% (active) in experiment [4]. Further, the inhibition was 10% in experiment [2] and 1% in experiment [3]. Besides, the outcome in experiment [5], in experiment [6], in experiment [7] and in experiment [8] was inactive.

As for `Cc1cc(CNCCCCCNCc2ccc(Cl)cc2)ccc1O`, the growth inhibition was -1% in experiment [1] and 98% (active) in experiment [4]. Also, the figures for the inhibition in experiment [2] and in experiment [3] were 12% and -7%, respectively. Also, the outcome in experiment [5], in experiment [6], in experiment [7] and in experiment [8] was inactive.

`CCn1c(C(C)C)cc2c3c(N)nc(N)nc3ccc21`: the results for the growth inhibition in experiment [1] and in experiment [4] were -2% and 92% (active), respectively. The results for the inhibition in experiment [2] and in experiment [3] were 67% (active) and 2%, respectively. Moreover, the outcome in experiment [5], in experiment [6], in experiment [7] and in experiment [8] was inactive.

For `CC(C)N1CCC(N(Cc2ccc(-c3ccc(C(F)(F)F)cc3)cc2)C(=O)Cn2c(CCc3cccc(F)c3F)cc(=O)c3c2CCC3)CC1`, the growth inhibition is 62% (active) in experiment [1] and 100% (active) in experiment [4]. For the same molecule, the inhibition in experiment [2] is 30%; in experiment [3] it was -7%. Further, the outcome in experiment [5], in experiment [6], in experiment [7] and in experiment [8] was inactive.

As for `Cc1cc(N[C@@H](CC(C)C)C(=O)NCCc2ccccc2)nc(NCc2ccccc2C)n1`, the growth inhibition is 74% (active) in experiment [1] and 93% (active) in experiment [4]. The inhibition in experiment [2] was 17%; in experiment [3], 0%. In addition, the outcome in experiment [5], in experiment [6], in experiment [7] and in experiment [8] was inactive.

As to `Cc1cccc2[nH]c(-c3ccc(-c4cccc(NC(=O)Nc5ccccc5)c4)cc3)nc12`, the growth inhibition was 14% in experiment [1] and 101% (active) in experiment [4]. In addition, the inhibition in experiment [2] is 18%; in experiment [3], 9%. Moreover, the outcome in experiment [5], in experiment [6], in experiment [7] and in experiment [8] was inactive.

Take `Cc1ccc2nc(Nc3ccc(Nc4nc5ccc(C)cc5[nH]4)c(C)c3)[nH]c2c1`: the growth inhibition in experiment [1] was 94% (active); in experiment [4] it was 99% (active). The results for the inhibition in experiment [2] and in experiment [3] were 12% and 6%, respectively. In addition, the outcome in experiment [5], in experiment [6], in experiment [7] and in experiment [8] was inactive.

With `COc1cccc(OC2CCN(C(=O)c3ccc(-c4ccc(N5CCCC5=O)cc4C)cc3)CC2)c1`, the growth inhibition in experiment [1] is 80% (active); in experiment [4], 85% (active). Besides, the inhibition is 42% in experiment [2] and -3% in experiment [3]. For the same molecule, the result in experiment [5], in experiment [6], in experiment [7] and in experiment [8] was inactive.

Usually inhibition stands for the drop in the measured response relative to a control, in per cent.
